PubChem BioAssay AID720603 (Broad Institute, 2013)
Results with a measured potency or affinity are listed apart. Results filed as inconclusive are left out. Activity calls are given as the source filed them.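 Rule for the calls: active = every test run gave an active call, each with a potency at or below twice the top valid dose; inconclusive = test runs disagree, or curve fits are weak or unclear; inactive = every test run inactive, including wrong-way signal.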

Test: cytotoxicity in mouse C2C12 myoblasts – cell-based, CellTiter-Glo ATP luminescence, 8/24/48 h, dry powder, cytotoxicity control for HRAS target identification, dose response (AID 720603)

For Cc1onc(C(=O)N2CCN(C(c3ccncc3)c3ccncc3)CC2)c1[N+](=O)[O-], which outcome is on record?
The outcome was “inactive”.
